# Measurements reported in PubChem BioAssay AID1476 (National Center for Advancing Translational Sciences (NCATS), 2009).
# About 4,500 (2.2%) of roughly 200,000 compounds were called active. Another 12% or so got no clear call; they are omitted. Only a selection was taken, and actives are over-represented in it overall. Unmarked numbers belong to inactive results. Calls follow the shape of the dose curve; as a rule, active = well fitted inhibition curve with a large enough effect; inconclusive = small, poorly fitted or top-dose-only effect, or effect the other way; inactive = flat fitted curve, though single readings scatter.
# Molecular target: Cruzipain (Trypanosoma cruzi) (UniProt P25779)
# Sequence (P25779 123-467 limits assumed): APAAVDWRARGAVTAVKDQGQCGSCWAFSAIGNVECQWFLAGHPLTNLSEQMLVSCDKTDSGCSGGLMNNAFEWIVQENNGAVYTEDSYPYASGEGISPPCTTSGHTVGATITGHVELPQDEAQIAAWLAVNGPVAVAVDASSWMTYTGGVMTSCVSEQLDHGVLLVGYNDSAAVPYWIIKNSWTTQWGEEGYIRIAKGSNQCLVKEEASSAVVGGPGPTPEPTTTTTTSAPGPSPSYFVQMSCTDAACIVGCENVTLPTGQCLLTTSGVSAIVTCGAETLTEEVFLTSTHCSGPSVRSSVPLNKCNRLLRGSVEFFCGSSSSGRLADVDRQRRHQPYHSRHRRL
# Test: qHTS Assay for Promiscuous and Specific Inhibitors of Cruzain (without detergent); also: nearly all actives have a fitted effect of over 40% in size;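 as to max response, negative = inhibition: plate controls were enzyme without inhibitor for no effect and buffer without enzyme for full effect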
# Conditions: purified cruzain, Z-FR-AMC fluorescence, no detergent
# Outline: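 Detergent-free condition (0.00005% Triton X-100) in acetate buffer pH 5.5 with DTT. 1.5 nM enzyme and compound were pre-mixed 15 min, then 2 uM Z-FR-AMC substrate added; reaction progress from fluorescence change between first and third reads (60 s).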
# Potency is read from the fitted curve at half-maximal effect.
Structure (SMILES),"max response, negative = inhibition",Potency
COc1ccccc1N1CCN(C(=O)c2cc(-c3ccc(Cl)c(Cl)c3)on2)CC1,,25.1 µM (active)
CCOc1ccc(Nc2nc3c(S(=O)(=O)c4cccc(Cl)c4)nnn3c3ccsc23)cc1,3.27%,
CCCCNC(=S)N/N=C1\CCCCc2ccccc21,-19.4%,
O=C(NC1=NCCS1)[C@H](Cc1ccccc1)N1C(=O)c2ccccc2C1=O,-18.4%,
CCOc1ccc(Nc2oc(/C=C/c3ccc(F)cc3)nc2C#N)cc1,-13.4%,
COCCNC(=O)CCCN1C(=O)c2ccccc2Sc2ncccc21,15.3%,
Cc1cccc(-n2c(C)cc(/C=N/NC(N)=S)c2C)c1,-26.1%,
c1ccc2sc(SCCSc3nc4ccccc4s3)nc2c1,-3.12%,
CC(=O)c1ccc(NS(=O)(=O)c2ccc(-c3cc(C)no3)s2)cc1,-22.1%,
Cc1ccccc1OCC(=O)NCC(=O)OCC(=O)c1ccc2ccccc2c1,,10 µM (active)
CC(=O)Nc1c(C)nn(-c2ccccc2)c1N1CCC(C(=O)Nc2cc(Cl)ccc2C)CC1,-5.38%,
COc1ccc(OC(C)C(=O)NCCc2nc3ccccc3[nH]2)cc1 (stereo not drawn),-6.55%,
O=C(Cc1ccc(-c2ccccc2)cc1)NC(c1ccccc1)c1ccccc1,,25.1 µM (active)
Cc1sc2ncnc(Sc3nc4ccccc4s3)c2c1C,-16.3%,
Cc1ccc(C)c(OCC(=O)Nc2sc3c(c2C#N)CCCC3)c1C,-0.311%,
Fc1ccc(-c2nn(-c3ccccc3Cl)c3c2cnc2ccccc23)cc1,4.61%,
O=c1nc2s/c(=C\c3ccco3)c(=O)n2nc1Cc1ccccc1,,25.1 µM (active)
CCC(=O)N1CCc2cc(S(=O)(=O)NC(C(=O)NCCc3ccc(C)cc3)C(C)C)ccc21 (stereo not drawn),-12.9%,
COCCOC(=O)C1=C(C)N=c2s/c(=C\c3cccs3)c(=O)n2C1c1cccs1 (stereo not drawn),14.7%,
COc1ccc(-c2[nH]c3c(c2-c2c(-n4cccc4)n(C)c(=O)n(C)c2=O)c(=O)n(C)c(=O)n3C)cc1,-3.26%,
O=C(Cn1ncn2nc(-c3cccs3)cc2c1=O)NCc1cccc(Br)c1,-9.74%,
Cc1ccc(CCNC(=O)C2CCN(c3nnc(-n4cccc4CNc4ccc(C)cc4)s3)CC2)cc1,-8.42%,

Structure (SMILES),"max response, negative = inhibition",Potency
CCOC(=O)Cn1c(N)c(C(=O)OC)sc1=S,-4.92%,
Cc1ccc(NC(=O)CSc2nc3c([nH]c4ccccc43)c(=O)n2-c2ccccc2)cc1Cl,2.09%,
Cc1ccc(N2C(=O)C3N=NN(CC(=O)N4N=C(c5cccc6ccccc56)CC4c4ccccc4)C3C2=O)cc1 (stereo not drawn),,7.94 µM (active)
Cc1cccc(NC(=O)COc2ccccc2C)n1,10.4%,
Cc1ccc(-n2nc3ccc(NC(=O)/C=C/c4ccco4)cc3n2)cc1C,,12.6 µM (active)
Cc1ccccc1CNC(=O)CCc1cn(Cc2ccccc2C)c2ccccc12,0.523%,
COC(=O)c1ccc(CSc2ccccc2C)o1,-6.13%,
O=C(COc1ccc(/C=N/NC(=O)c2ccc(O)cc2)cc1)Nc1ccc([N+](=O)[O-])cc1,-9.42%,
COc1ccc(-c2onc(C)c2C)cc1S(=O)(=O)NCC1CCN(Cc2cccc(F)c2)CC1,0.417%,
COc1ccc(CCNC(=O)CCCn2c(=O)c3ccccc3n(Cc3ccc(C)cc3)c2=O)cc1OC,-4.62%,
Cc1ccc(S(=O)(=O)N2CCC(C(=O)Nc3cc(C)ccc3C)CC2)cc1,10.8%,
CSc1nc(Nc2ccc(F)cc2)cc(-c2ccccc2)n1,-2.64%,
COc1ccc(C2=NC(c3ccncc3)=Nc3ccc(Br)cc3N2)cc1,11.4%,
NC(=O)CSc1nc2c(oc3ccccc32)c(=O)n1Cc1ccccc1,1.12%,
COc1ccc(C2=NS(=O)(=O)N(C)C(C(=O)NC(C)c3ccccc3)=C2)cc1 (stereo not drawn),-27.6%,
CCOc1cccc(CNC(=O)c2ccc(N3CCCC3)c(NC(=O)Nc3ccccc3CC)c2)c1,-7.71%,
O=C1CC(NNc2ccccc2)C(=O)N1c1cccc(Cl)c1 (stereo not drawn),-28.1%,
O=C(Cc1c[nH]c2ccccc12)OCCOC(=O)Cc1c[nH]c2ccccc12,1.16%,
CCCCS(=O)(=O)c1oc(-c2cccs2)nc1S(=O)(=O)c1ccccc1,-4.72%,
CC(C)Nc1nnc(SCC(=O)c2c[nH]c3ccccc23)s1,-13.7%,
COCCNC(=O)c1ccc2c(c1)N=C(C)c1cc(C)ccc1S2,12.7%,
O=C(Nc1c(C(=O)N2CCN(c3ccc(F)cc3)CC2)oc2ccccc12)c1ccco1,-12.7%,

Structure (SMILES),"max response, negative = inhibition",Potency
Cc1ccc(-c2c3c(=O)n(C)c(=O)n(C)c3cn2-c2ccccc2O)cc1,12.7%,
COc1ccc(C(=O)Nc2cc(C)ccc2NC(=O)COc2ccccc2)cc1,2.68%,
Cc1ccc(NC2(C#N)C(=O)Nc3ccccc32)cc1 (stereo not drawn),-4.74%,
COc1cc(NC(=O)c2nn(-c3ccc(C)cc3)c(=O)c3c2c2ccccc2n3C)cc(OC)c1OC,-21.7%,
Cc1ccc2nc(/C(C#N)=C/c3ccc(-c4ccc(C(=O)OC(C)C)cc4)o3)[nH]c2c1,,12.6 µM (active)
COC(=O)C(C)Oc1ccc2c(-c3cccc([N+](=O)[O-])c3)cc(=O)oc2c1 (stereo not drawn),0.187%,
O=C(NC1CCc2ccccc21)C12CN(Cc3ccccc3)CC1C(c1cccc([N+](=O)[O-])c1)=NO2 (stereo not drawn),,12.6 µM (active)
O=C(Cc1ccc(Cl)cc1)NCC(c1cccs1)S(=O)(=O)c1ccc(Cl)cc1 (stereo not drawn),1.56%,
Cc1cc(C(=O)Nc2ccccc2N2CCOCC2)c2ccccc2n1,4.56%,
CCc1nnc(NC(=O)c2cccs2)s1,-8.43%,
COc1ccc(N2CC(C(=O)NCCS(=O)(=O)N3CCN(c4ccccc4)CC3)CC2=O)cc1 (stereo not drawn),3.76%,
O=C1N/C(=C/c2cccn2-c2ccccc2)C(=O)N1c1cccc(Cl)c1,,10 µM (active)
C=CCN1C(=O)C(O)(CC(=O)c2ccc(Cl)cc2)c2ccccc21 (stereo not drawn),,12.6 µM (active)
COc1ccc(Br)cc1C(=O)NC(=S)Nc1cc(-c2nc3ccccc3[nH]2)ccc1C,,10 µM (active)
Cc1ccc(C(=O)NNC(=O)c2cc3cc4ccccc4nc3s2)cc1,,15.8 µM (active)
Cc1cc(C)c(/C=C/c2onc(C)c2S(=O)(=O)N2CCC(C(=O)Nc3ccc(Cl)cc3C)CC2)c(C)c1,0.507%,
O=C(O)c1c(CNCc2cccc(F)c2)c2ccccc2n1Cc1ccccc1,0.0489%,
Cc1oc2ncnc(N3CCOCC3)c2c1C(=O)NCCc1ccccc1,3.49%,
COc1ccc(OC)c(-c2csc(-c3c(N)c(C(=O)c4ccccc4)n4ccccc34)n2)c1,-9.44%,
CCOC(=O)c1c(NC(=O)c2cc(-c3ccc(Cl)cc3)on2)sc2c1CCCC2,3.1%,
COC(=O)COc1ccc2oc(=O)cc(C)c2c1,-6.25%,
CCC(C)Nc1oc(-c2ccc(COc3ccc(Cl)cc3)o2)nc1C#N (stereo not drawn),2.48%,

Structure (SMILES),"max response, negative = inhibition",Potency
CC(C)Oc1c(Br)cc(Br)cc1/C=N/NC(N)=S,,0.158 µM (active)
CN(CC(=O)Nc1ccccc1F)S(=O)(=O)c1ccc2c(c1)c(=O)n(C)c(=O)n2C,-13.2%,
CCNC(=O)c1cc2n(n1)CCCN(Cc1ccc(C)cc1)C2=O,4.87%,
COc1ccc(CCNC(=O)Cn2c(=O)n(-c3ccccc3)c(=O)c3c(C)c(C)sc32)cc1OC,-8.34%,
COC(=O)c1sccc1NC(=O)COc1ccc(Cl)cc1,-7.31%,
CC(=C1C(=O)c2ccccc2C1=O)N1CCN(c2ccccn2)CC1,-6.99%,
COC(=O)c1nc2ccccc2s1,-9.6%,
CC1(C)CC(=O)c2c(n(S(=O)(=O)c3ccccc3)c3ccc(NS(=O)(=O)c4ccccc4)cc23)C1,,31.6 µM (active)
O=C(c1ccccc1F)N1CCC(c2nc3c(nnn3Cc3cccc(F)c3)c(=O)[nH]2)CC1,-6.41%,
O=C(Nn1c(SCc2ccc([N+](=O)[O-])cc2)nc2ccccc2c1=O)c1ccc(F)cc1,,10 µM (active)
O=C(NCCCc1ccccc1)c1ccc2c(c1)sc1nc(-c3ccc(F)cc3)cn12,4.05%,
Cc1ccc(NC(=O)CSc2nc3c([nH]c4ccccc43)c(=O)n2-c2ccccc2)c(C)c1,12.6%,
Fc1ccc2nc(N3CCCCC3)sc2c1,2.08%,
O=C(NC(=S)Nc1cc(C(F)(F)F)ccc1N1CCOCC1)c1ccc(-c2cccc(Cl)c2)o1,,10 µM (active)
CC(Oc1ccc(-c2ccccc2)c(F)c1)c1ccn(S(=O)(=O)c2cccc3ccccc23)n1 (stereo not drawn),,12.6 µM (active)
Cc1ccc(S(=O)(=O)c2nc(-c3cccs3)oc2N2CCCCC2)cc1,3.47%,
O=C(Nc1cc2c3c(c1)C1CCCC1CN3CC1CCCC21)c1ccc([N+](=O)[O-])cc1 (stereo not drawn),,25.1 µM (active)
CCOCCCNC(=O)c1ccc2nc(CCc3ccccc3)oc2c1,-6.83%,
O=C(Nc1ccc2nc(SCC(=O)N3CCc4ccccc43)sc2c1)c1ccccc1F,-3.59%,
COc1cccc(C(=O)c2cc3ccc(O)cc3oc2=O)c1,-3.19%,
CCOc1ccc(N(CC)S(=O)(=O)N2CCCC(C(=O)NCc3ccc(Cl)cc3)C2)cc1 (stereo not drawn),19.9%,
CCCCN(CC)C(=O)c1c[nH]c2ccc(S(=O)(=O)Nc3cccc(OC)c3)cc2c1=O,-1.35%,
